# Bioassay records deposited in PubChem BioAssay by National Center for Advancing Translational Sciences (NCATS).
# This is a sample that favours compounds with a hit; in the whole collection about 2.6% have one here.
# FH mod = Identification of activators of human fumarate hydratase by quantitative high-throughput screening | Fumarate hydratase, mitochondrial (Homo sapiens), P07954 | FH coupled MDH/diaphorase resazurin fluorescence, 15 min | actives 0.22% (n = 54,000) | Potency, µM (titrated, usually from 79.9 µM), without a hit: top-dose activity change, negative = inhibition, hits mostly inhibitors | AID 1347055, 2019; also: potency is read from the fitted curve at half-maximal effect; % is scaled to controls: 0 for no effect and ±100 for the full control effect; the screen sought activators but most active calls are inhibition curves; nearly all actives have a fitted effect of over 45% in size
# Target sequence (P07954 whole entry, looked up): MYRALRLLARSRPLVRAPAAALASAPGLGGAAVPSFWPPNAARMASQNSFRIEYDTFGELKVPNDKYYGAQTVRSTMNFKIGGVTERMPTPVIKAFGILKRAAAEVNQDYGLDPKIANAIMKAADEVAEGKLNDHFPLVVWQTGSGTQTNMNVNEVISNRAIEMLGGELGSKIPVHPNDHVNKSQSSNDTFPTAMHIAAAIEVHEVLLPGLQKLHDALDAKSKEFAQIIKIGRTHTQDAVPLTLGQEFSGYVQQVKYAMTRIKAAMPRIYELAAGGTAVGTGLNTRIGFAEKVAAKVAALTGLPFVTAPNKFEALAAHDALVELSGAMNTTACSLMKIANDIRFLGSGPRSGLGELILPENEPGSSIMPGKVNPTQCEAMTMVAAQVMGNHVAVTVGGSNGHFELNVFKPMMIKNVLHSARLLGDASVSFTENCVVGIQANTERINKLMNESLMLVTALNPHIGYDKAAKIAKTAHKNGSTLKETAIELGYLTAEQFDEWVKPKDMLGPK
# HTT prom inh = Primary qHTS for Identification of Small Molecule Inhibitors of Huntingtin Promoter Activity. actives 0.93% (n = 48,000). HEK293 HTT promoter firefly luciferase reporter, 24 h. Potency, µM (series often up to 57.5 µM), without a hit: at the top dose activity change, negative = inhibition, hits mostly inhibitors; also: potency is read from the fitted curve at half-maximal effect; nearly all actives have a fitted effect of over 50% in size
#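 HEK293 luciferase promoter-reporter cells (2,500/well) plated 24 h, then compounds added at up to 57.5 uM final for 24 h at 37 °C. Firefly luminescence by Dual-Glo, normalized to vehicle (0%) and zero RLU (-100%).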
# HTT-AS act = Primary qHTS for Identification of Small Molecule Activators of Huntingtin-Antisense Promoter Activity. actives 0.24% (n = 48,000). AID 1508624, 2021. HEK293 HTT-AS promoter firefly luciferase reporter, 24 h; response scale: percent change from vehicle, -100% = no light. Potency, µM (doses to about 57.5 µM), for inactives: at the highest dose activity change, positive = activation, most hits filed as activators; also: potency is read from the fitted curve at half-maximal effect; nearly all actives have a fitted effect of over 55% in size
#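 Firefly luciferase signal from promoter-reporter HEK293 cells was scaled between vehicle (0%) and zero RLU (-100%). Compounds were tested at final concentrations of up to 57.5 uM over 24 h at 37 degrees C. PTC124 at 50 uM final served as control inhibitor.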
# NTMT1 inh = Primary qHTS for Inhibitors of N-terminal methyltransferase 1 (NTMT1): MTaseGlo Assay. N-terminal Xaa-Pro-Lys N-methyltransferase 1 (Homo sapiens), Q9BV86. NTMT1 MTase-Glo SAH luminescence, purified enzyme. Potency, µM (titrated, usually from 114 µM), for the others: at the top dose activity change, negative = inhibition, hits mostly inhibitors. actives 2.5% (n = 59,000). AID 1645870, 2021;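 also: potency is read from the fitted curve at half-maximal effect; plate controls were DMSO vehicle for no effect and no enzyme for full effect; nearly all actives have a fitted effect of over 65% in size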
# DYRK1A inh = Assay for Inhibitors of Dual-Specificity Tyrosine-(Y)-Phosphorylation Regulated Kinase 1A (Kinase-Glo assay); recombinant DYRK1A, Kinase-Glo ATP depletion luminescence; actives 80% (n = 100); Potency, µM (series often up to 76.9 µM), for inactives: top-dose activity change, negative = inhibition, hits mostly inhibitors; shares compounds with NTMT1 inh
# Sfp PPTase inh = qHTS Assay for Inhibitos of Bacillus subtilis Sfp phosphopantetheinyl transferase (PPTase): Chemistry Optimization Followup; shares compounds with NTMT1 inh; purified Sfp PPTase enzyme activity, qHTS; Potency, µM (series often up to 114 µM), for the others: top-dose activity change, negative = inhibition, actives largely listed as inhibitors; actives 78% (n = 230)
# Bsub HM489 growth = qHTS for Inhibitos of Bacillus subtilis Sfp phosphopantetheinyl transferase (PPTase): Chemistry Optimization Followup in B. Subtilis HM489 | shares compounds with NTMT1 inh | B. subtilis HM489 (acpS-) growth, BacTiter-Glo, 5 h | Potency, µM (highest dose often 114 µM), for inactives: at the highest dose activity change, negative = inhibition, usual class: inhibitors | actives 50% (n = 220) | AID 540353, 2011
# Sfp gel opt = Gel-Based Assay for Inhibitos of Bacillus subtilis Sfp phosphopantetheinyl transferase (PPTase): Chemistry Optimization Followup; shares compounds with NTMT1 inh; Potency, µM (doses to about 250 µM), for the others: at the top dose activity change, negative = inhibition, usual class: inhibitors; actives 54% (n = 220); purified Sfp PPTase, gel-based product detection
# Sfp SAR2 = qHTS Assay for Inhibitors of Bacillus subtilis Sfp phosphopantetheinyl transferase (PPTase): SAR Round 2; Potency, µM (highest dose often 57.1 µM), for inactives: at the top dose activity change, negative = inhibition, most hits filed as inhibitors; purified Sfp enzyme, PPTase activity, qHTS; shares compounds with NTMT1 inh; actives 87% (n = 230)
# HSD17B4 inh = Extended Characterization of HPGD Inhibitors: Counterscreen Against HSD17b4 | Potency, µM (top dose mostly 57.1 µM), without a hit: top-dose activity change, negative = inhibition, most hits filed as inhibitors | shares compounds with NTMT1 inh | purified HSD17B4, estradiol/NAD+, NADH fluorescence | actives 10% (n = 230)
# ALDH1A1 inh = Extended Characterization of HPGD Inhibitors: Counterscreen Against ALDH1A1 | shares compounds with NTMT1 inh | actives 93% (n = 230) | Potency, µM (highest dose often 57.1 µM), for inactives: at the top dose activity change, negative = inhibition, most hits filed as inhibitors | recombinant ALDH1A1, NADH fluorescence, propionaldehyde/NAD+
# NNMT inh = Counterscreen qHTS for Inhibitors of N-terminal methyltransferase 1 (NTMT1): NNMT MTaseGlo assay; shares compounds with NTMT1 inh; NNMT MTase-Glo luminescence, SAH detection; Potency, µM (top dose mostly 57.1 µM), for inactives: top-dose activity, negative = inhibition, hits mostly inhibitors; actives 10% (n = 120)
# * = called active by the depositor; ? = inconclusive; . = no result shown; ! = not active in a repeat; [ ] = remark or other dose. Calls follow the shape of the dose curve; as a rule, active = well fitted curve in the direction sought with a large enough effect; inconclusive = small, poorly fitted or top-dose-only effect, or another doubt; inactive = no such curve, though single readings can be large; an effect the other way counts as inactive or inconclusive.
SMILES,FH mod,HTT prom inh,HTT-AS act,NTMT1 inh,Sfp PPTase inh,Bsub HM489 growth,Sfp gel opt,Sfp SAR2,HSD17B4 inh,ALDH1A1 inh,others
COc1ccc(-c2nc(SCC(=O)Nc3ccc4c(c3)OCCO4)c(-c3ccccc3)[nH]2)cc1,?,?,-8%,-2%,.,.,.,.,.,.,
COc1cccc(NC(=S)N2CCN(c3ccc4ccccc4n3)CC2)n1,.,.,.,-24%[57.5 µM],47µM*,?,-70%,36µM*,27µM*,24µM*,
Cc1cc(C)nc(NC(=S)N2CCN(c3ccc(C(=O)O)cc3)CC2)c1,.,.,.,?,9.4µM*,-1%,-56%,3.2µM*,?,22µM*,
Cc1ccc(C(=O)NC(c2ccco2)c2cc(Cl)c3cccnc3c2O)cc1 (configuration not stated),.,.,.,12%,.,.,.,.,.,.,
Cc1cc(C)nc(NC(=S)N2CCN(c3ccncc3)CC2)c1,.,.,.,?,?,-20%,-6%,3.2µM*,6%,30µM*,
CCOC(=O)c1ccoc1-c1ccc2ncnc(NCc3csc(C)n3)c2c1,.,.,.,-4%,.,.,.,.,.,.,DYRK1A inh=-11%
COc1cccc(NC(=O)Cn2nc3c4ccccc4n(Cc4cccc(F)c4)cc-3c2=O)c1,3%,-19%,-39%,-21%,.,.,.,.,.,.,
Cc1cc(C)nc(NC(=S)N2CCN(c3nsc4ccccc34)CC2)c1,.,.,.,?,3.7µM*,?,6.3µM*,1µM*,-10%,22µM*,
COc1c2ccoc2nc2c(OC)c(O[C@@H]3O[C@@H](C)[C@H](O)[C@@H](O[C@@H]4O[C@H](CO)[C@@H](O)[C@H](O)[C@H]4O)[C@H]3OC(C)=O)ccc12,1%[20.6 µM],.,.,13%[12.6 µM],.,.,.,.,.,.,
COc1ccccc1CNC(=O)C(=O)NCC(c1cccnc1)N1CCN(c2ccc(F)cc2)CC1 (configuration not stated),-6%,?,-46%,3%,.,.,.,.,.,.,
Cc1ccc2[nH]c(=O)c3cc(C(=O)NCc4cccc(Cl)c4)sc3c2c1,?,-6%,-6%,?,.,.,.,.,.,.,
Cc1cc(CS(=O)(=O)c2ccccc2)cc(OCc2ccc(CN3CCC[C@@H]3CO)cc2)c1,-5%,.,.,8.9µM*!,.,.,.,.,.,.,NNMT inh=-6%
O=c1[nH]c2ccc(NCc3ccc(-c4ccccc4)o3)cc2[nH]1,1%,?,-32%,-9%,.,.,.,.,.,.,
Cc1ccc(NS(=O)(=O)c2ccc3c(c2)C(C(C)C)C(=O)N3)cc1C (configuration not stated),-28%,-27%,-5%,?,.,.,.,.,.,.,
Cc1cc(N[S+](=O)([O-])c2ccc(NC(=O)Cc3ccc(Cl)c([N+](=O)[O-])c3)cc2)no1,.,.,.,18%,.,.,.,.,.,.,
Cc1ccc(Cl)cc1NC(=O)c1cccc(NC(=O)N2CCSc3ncccc32)c1,-12%,?,-33%,1%,.,.,.,.,.,.,
CC(C)[C@H]1CCC(CO)=C[C@@H]1/C=C(\CO)C(=O)O,7%,.,.,-12%[57.5 µM],.,.,.,.,.,.,
Cc1csc(CNc2ncnc3ccc(-c4ccco4)cc23)c1,.,.,.,7%,.,.,.,.,.,.,
CCOC(=O)c1ccoc1-c1ccc2ncnc(NCc3ccc(C)o3)c2c1,.,.,.,?,.,.,.,.,.,.,DYRK1A inh=23µM*
COc1cc(/C=C/C(=O)O[C@H]2[C@@H]3C=CO[C@@H](O[C@@H]4O[C@H](CO)[C@@H](O)[C@H](O)[C@H]4O)[C@@H]3[C@@]3(CO)O[C@@H]23)ccc1O,6%[53.3 µM],.,.,3%[29.8 µM],.,.,.,.,.,.,
CCOC(=O)c1ccc(-c2ccc3ncnc(NCc4ncc[nH]4)c3c2)o1,.,.,.,-1%,.,.,.,.,.,.,DYRK1A inh=2.3µM*
S=C(Nc1cc(Cl)ccn1)N1CCN(c2ccc(Cl)cc2Cl)CC1,.,.,.,?,?,5.9µM*,-20%,36µM*,-4%,24µM*,
CCCOCc1cc(CN2CCN(c3ccccc3OC)CC2)c(O)c2ncccc12,?,?,-34%,-3%,.,.,.,.,.,.,
CCOC(=O)c1ccc(-c2ccc3ncnc(NCc4csc(C)n4)c3c2)o1,.,.,.,-12%,.,.,.,.,.,.,DYRK1A inh=9.2µM*
